Consider 40 compounds from ChEMBL document CHEMBL1157539, “Thousands of chemical starting points for antimalarial lead identification” (Nature, 2010).

In the assay the test system is Plasmodium falciparum. In words: GSK_TCMDC: Inhibition of Plasmodium falciparum 3D7 in whole red blood cells, using parasite LDH activity as an index of growth. Test compounds present at 2uM. Format: functional.
By Inhibition is commonly meant the change of the read-out against control, counted positive when it falls. High values mean strong suppression, low ones little suppression. For `CC(C)COc1ccc2ccccc2c1CNCCCCCCNCc1c(OCC(C)C)ccc2ccccc12.CS(=O)(=O)O`, the Inhibition is listed as 90%.

Compound `Br.CC1(C)NC(N)=NC(=N)N1OCCCCCOc1ccccc1` came in with an Inhibition of 95%.

Compound `CCNc1cc(C(=O)N[C@@H](Cc2ccccc2)[C@H](O)CN[C@@H]2CCc3ccccc32)cc(N2CCCC2=O)c1` came in with an Inhibition of 92%.

In turn, `CCc1cn2c3c(cc(C(=O)N[C@@H](Cc4cccc(F)c4)[C@H](O)CNC4CCOCC4)cc13)N(C)S(=O)(=O)CC2.O=CO` gave an Inhibition of 97%.

For `COc1cccc(C(O)CNc2ccnc(Nc3ccc(Cl)cc3)n2)c1` (stereo not given), the Inhibition was 99%.

Take `COc1cc(Cc2cnc(N)nc2N)ccc1OCc1cccc(Oc2ccccc2)c1`: the Inhibition amounted to 84%.

`FC(F)(F)c1cccc(N=C(S)NN=Cc2ccccn2)c1` had an Inhibition of 100%.

In turn, `COc1cc(CNCCCNc2nc(=O)c3sccc3[nH]2)c2[nH]cc(Cl)c2c1.CS(=O)(=O)O` gave an Inhibition of 96%.

As to `COc1ccc2nccc(NCC3(O)CCC(NCc4cc5c(cn4)OCCO5)CC3)c2n1.Cl` (stereo not given), the Inhibition is listed as 99%.

`Cl.O=C(CCCC(=O)Nc1ccc(C2=NCCN2)cc1)Nc1ccc(C2=NCCN2)cc1` yielded an Inhibition of 91%.

On to `N#Cc1ccc(N/C(=N\c2ccc(-c3ccccc3)cc2)NCCc2c[nH]c3ccccc23)c(O)c1`, for which the Inhibition came to 96%.

Turning to `CN(CCC(CCN1CCC(c2c[nH]c3ccccc23)CC1)c1ccccc1)C(=O)Nc1ccc(Cl)c(Cl)c1` (stereo not given), the Inhibition is listed as 91%.

In the case of `Cc1ccc(CN2CCCN(Cc3ccc(C(=O)Nc4ccc(Cl)cc4)cc3)CC2)s1.O=C(O)C(F)(F)F`, the Inhibition worked out at 85%.

Turning to `O=C(NCc1cccc(OC(F)(F)F)c1)c1cnc2c(c1)nc(-c1c[nH]c(-c3ccccc3)n1)n2CCc1c[nH]cn1`, the Inhibition turned out to be 99%.

Take `Cc1ccc(CN2CCC(C(=O)Nc3ccc(-c4cc5ccccc5[nH]4)cc3)CC2)o1`: the Inhibition is reported as 92%.

Consider `O=C(NC1CCCCN(Cc2ccccc2O)C1)c1cccc(C(F)(F)F)c1.O=C(O)C(F)(F)F` (stereo not given), for which the Inhibition is given as 93%.

In turn, `CCCc1cn2c3c(cc(C(=O)N[C@@H](Cc4ccccc4)[C@H](O)CNC4CCCCC4)cc13)N(CC)S(=O)(=O)CC2.O=CO` came in with an Inhibition of 98%.

Take `CCCC1(NC[C@@H](O)[C@H](Cc2ccccc2)NC(=O)c2cc(NCC)cc(N3CCCCS3(=O)=O)c2)CCCCC1.Cl`: the Inhibition is recorded as 100%.

Take `O=C(/C=C/c1ccc(Cl)c(Cl)c1)NCCCCN1CCCN(C(=O)Nc2ccc(Cl)c(Cl)c2)CC1`: the Inhibition is given as 96%.

As to `Cl.Ic1cc(Nc2ncnc3ccsc23)ccc1OCc1ccccc1`, the Inhibition is given as 100%.

As for `CCN(Cc1ccccc1)C1CCN(Cc2cc(Br)ccc2O)CC1.O=C(O)C(=O)O`, the Inhibition turned out to be 97%.

Regarding `Br.CCCC1N=C(N)N=C(N)N1c1ccc(CC)cc1` (stereo not given), the Inhibition was 94%.

On to `Brc1ccc(C=NNc2nc3ccccc3[nH]2)cc1`, for which the Inhibition was determined as 100%.

In turn, `Nc1cccc(CNCc2cccc(-c3ccc(-c4nc5cc(C(F)(F)F)ccc5[nH]4)cc3)c2)c1.O=C(O)C(F)(F)F` came in with an Inhibition of 100%.

`CN1CCCN(c2ccnc3cc4c(cc23)N(C(=O)c2ccc(Cl)cc2Cl)CC4)CC1.Cl` showed an Inhibition of 100%.

`O=C(Nc1ccc(Oc2ccccc2)cc1)N(Cc1ccc(-c2ccc(CN3CCNCC3)cc2)cc1)C1CCN(Cc2ccccc2)CC1.O=C(O)C(F)(F)F` came in with an Inhibition of 100%.

The compound `Br.c1ccc(-c2ccc(-c3csc(Nc4ccncc4)n3)cc2)cc1` came in with an Inhibition of 100%.

In turn, `O=C(Nc1ccc(OC2CCN(Cc3ccc(F)cc3)C2)c(Cl)c1)c1ccc(F)cc1.O=C(O)C(F)(F)F` (stereo not given) registered an Inhibition of 96%.

In turn, `COc1ccc2nccc([C@@H](O)CN3C4CCC3CC(NCc3ccc5c(n3)NC(=O)CS5)C4)c2n1.Cl` (stereo not given in full) gave an Inhibition of 99%.

`COc1cccc(CCc2nc3c(N4CCC(Cc5ccccc5)CC4)cccc3n2CC2CNCCO2)c1.O=C(O)C(F)(F)F` (stereo not given) returned an Inhibition of 94%.

As for `Br.CCOC(=O)c1c(CNc2ccncc2)n(C)c2cc(Br)c(OC(C)=O)cc12`, the Inhibition was 96%.

`Cc1cccc(C(=O)Nc2ccnc(N3CCCN(Cc4cccc(O)c4)CC3)c2)c1.O=C(O)C(F)(F)F` registered an Inhibition of 84%.

`O=C(c1cc(-c2cccs2)n[nH]1)N1CCN(S(=O)(=O)c2ccc(Cl)s2)CC1` showed an Inhibition of 84%.

For `Cl.Nc1nc(N)c2c(ccc3nn(Cc4cccnc4)cc32)n1`, the Inhibition turned out to be 96%.

`COc1cc2c(cc1OCCN1CCC(N)CC1)N(C(=O)/C=C/c1ccccc1Cl)CC2.Cl` yielded an Inhibition of 91%.

In the case of `CCCc1cc(N2CCC(N(CC)CC)C2)nc(Nc2ccc(OC)cc2)n1` (stereo not given), the Inhibition worked out at 90%.

For the compound `COc1ccc(-c2ccc(NC(=O)c3cccc(C#N)c3)cc2)cc1CN1CCCC(C(N)=O)C1.O=C(O)C(F)(F)F` (stereo not given), the Inhibition is reported as 98%.

`COCn1ccc2c3c(N)nc(N)nc3ccc21` came in with an Inhibition of 88%.

Compound `CCCC(CNCc1cccc(OC(F)(F)F)c1)CNc1cc(=O)c2ccccc2[nH]1` (stereo not given) displayed an Inhibition of 100%.

For `Cc1cccc2nc(-c3ccc(-c4ccc(NC(=O)Nc5cccc(C#N)c5)cc4)s3)[nH]c12`, the Inhibition stood at 100%.
